Some targets named below: EMILIN2; ENAM; EMP1; EPC2; EPAS1; EPB41; EPDR1; EPHX1; ETFB; FAM113A; FAM111A; FABP9; FAM103A1.
Holding throughout (test): pooled miR-30 sensor sort-seq; sequence = guide strand
What all share (conditions): shRNA
Further: reference of the scale not given here.

TTTAATTCCATCATGACCCGTT: the sensor-assay potency score (higher = more potent) in the test with EMILIN2 came to 0.891. In the test with ENAM, TTGAACTTGTTGATTTCTGTAA gave a sensor-assay potency score (higher = more potent) of 0.247. Same read-out and setting: as for TAGTCTTGTAGAGCTAGTGGAT, the figure is -0.371. As for ATAGTCATCACACTGCTGCTGG, the sensor-assay potency score (higher = more potent) with EMILIN2 is 0.195. Take ATAGCATAATAACAGTAGCGAT: the sensor-assay potency score (higher = more potent) in the test with EMP1 is -1.69. On to TTGGAAACCAACCAGACATTGG, for which the sensor-assay potency score (higher = more potent) with EMP1 was -0.971.

TTCACTGGCATATGACAGGCTG had a sensor-assay potency score (higher = more potent) with EMP1 of -0.108. Take TTCTCCGTCACATTGATCCTTG: in the test with EMILIN2, the sensor-assay potency score (higher = more potent) was -0.623.

In the test with EMP1, TGATGCATCTACCGTATTGGAA showed a sensor-assay potency score (higher = more potent) of -0.931.

As to TATAATTTGATTTATTAACTTC, the sensor-assay potency score (higher = more potent) in the test with ENAM was -0.315. The same measure, in the same setting: for TTGAGCTTCCTCTTCGGGCTGA the value was 1.2; for TAGAGCTAGTGGATTGTCCTTG, 0.779.

As to ATAATAACAGTAGCGATGTGGA, the sensor-assay potency score (higher = more potent) in the test with EMP1 was -0.819. The sequence AACAACTTGAACTTTGTCCTTC displayed a sensor-assay potency score (higher = more potent) in the test with EMILIN2 of 0.591. In the test with ENAM, TTCTTTATAGAACATGGTGTGT gave a sensor-assay potency score (higher = more potent) of -0.573. With TTTTTCCAAAGACCTACTGATG, in the test with EMP1, the sensor-assay potency score (higher = more potent) was -1.45. The same measure, in the same setting: as for TTCGCATAATGACTAGTGTAGA, the figure is -1.4; as for ATCTACCGTATTGGAAACCAAC, -1.95; as for ATAATGACTAGTGTAGATGGAC, -0.252. In the test with EMP1, ACCGTATTGGAAACCAACCAGA registered a sensor-assay potency score (higher = more potent) of -1.97. Same read-out and setting: for TTGAGGGCATCTTCACTGGCAT the value was -0.461. In the test with ENAM, TAAATTGTTCCTCAGTAGCTAA yielded a sensor-assay potency score (higher = more potent) of -0.863. Regarding TATTGGAAACCAACCAGACATT, in the test with EMP1, the sensor-assay potency score (higher = more potent) is -1.22. Turning to AATAGCATAATAACAGTAGCGA, in the test with EMP1, the sensor-assay potency score (higher = more potent) is 0.0884. Regarding TACAGTTTTTCCAAAGACCTAC, the sensor-assay potency score (higher = more potent) with EMP1 is -0.739. Sequence TTGAGGTATATTGTTCACCTTC had a sensor-assay potency score (higher = more potent) with ENAM of -0.314. Still for that read-out and setting: as for TGAAATACCACTGTCTTCCTGA, the figure is 0.779; as for TTTAGGAGGATCTTCTTCTTTG, -0.209.

On to TTTTTCTCTAAACACTTGCTGT, for which the sensor-assay potency score (higher = more potent) in the test with EPC2 is -0.823. In the test with EPAS1, TTGGGTGAACTTATCATTGGGT had a sensor-assay potency score (higher = more potent) of 0.697. On to TACAAGTTGTCCATCTGCTGGT, for which the sensor-assay potency score (higher = more potent) with EPAS1 turned out to be 0.354. Sequence TTTGATCTCCTCTTGACTCTTG gave a sensor-assay potency score (higher = more potent) with EPB41 of 0.604.

In the test with EPC2, TATAACTCTTTTTCTGATCTAC came in with a sensor-assay potency score (higher = more potent) of 0.207. In turn, TTGATCTCCTCTTGACTCTTGT registered a sensor-assay potency score (higher = more potent) with EPB41 of 0.588.

Take TTAGCTGGAAGTCTTCCCCGTC: the sensor-assay potency score (higher = more potent) with EPAS1 is -0.236. The sequence TTGCTGTTTCTGCTGAAGCTGG yielded a sensor-assay potency score (higher = more potent) in the test with EPC2 of -1.06. Same read-out and setting: for TTATTGTTCACAGTCTGCCCTG the value was -0.344. In turn, TCAATCTGAAACATCACTCCAT came in with a sensor-assay potency score (higher = more potent) with EPDR1 of 1.13. As to TTGGTCACTGACATGTCTGGGT, the sensor-assay potency score (higher = more potent) with EPB41 is -0.161.

In the test with EPC2, TTAAGTGCAATAATTCTCGTTT displayed a sensor-assay potency score (higher = more potent) of 0.497. Still for that read-out and setting: for TTCTTGAAGTGTTACAAGCTGA the value was -0.486; for TTCTTCACTATCACTGTCCTGT, 0.612. As to TTATGTCTTCTGTTAACTGTGC, in the test with EPB41, the sensor-assay potency score (higher = more potent) is -0.0684. With TACGAGGGAACTCTAGTCCTGG, the sensor-assay potency score (higher = more potent) with EPDR1 was -0.607. TTCTGGGTCGTAGTCTCCCAGT yielded a sensor-assay potency score (higher = more potent) in the test with EPB41 of -1.42. In the test with EPB41, TTTACTTGCTGTACGCTCGAAG came in with a sensor-assay potency score (higher = more potent) of 0.135.

TTGACAAGATTCCTCCTGCTGA: the sensor-assay potency score (higher = more potent) with EPB41 was -0.541.

The sequence TTGCATCTGAACTAACTGCTGC yielded a sensor-assay potency score (higher = more potent) in the test with EPC2 of 0.128. Sequence TAGAGCACTAGCTTGCCTGGTC returned a sensor-assay potency score (higher = more potent) with EPB41 of 0.107. In the test with EPB41, TTTTTCAGCTCACTGATGCTGG registered a sensor-assay potency score (higher = more potent) of 0.147. In the case of TTGAACAATTCTGATATCCTAA, the sensor-assay potency score (higher = more potent) in the test with EPB41 was -0.113. As for TTCTTTGCCTTCTTCCTCGGAC, the sensor-assay potency score (higher = more potent) in the test with EPB41 was -0.102.

For TTGAGGTACATTCTTCACTATC, the sensor-assay potency score (higher = more potent) with EPC2 is -1.27.

As to TTGACTCTTGTCTAAATCCTCC, the sensor-assay potency score (higher = more potent) in the test with EPB41 is -0.522. In the test with EPC2, TTTCTCTAAACACTTGCTGTGC showed a sensor-assay potency score (higher = more potent) of -0.595. Take TATCTTGTTATGTCTTCTGTTA: in the test with EPB41, the sensor-assay potency score (higher = more potent) is -0.573. The same measure, in the same setting: as for TTTACTTCTATTTTGGAGCACT, the figure is -0.574.

Turning to TAGTTTTACATTCTTGAACTTT, the sensor-assay potency score (higher = more potent) with EPC2 is -0.105. TTCATAAACTGTGTCATCCAAC showed a sensor-assay potency score (higher = more potent) in the test with EPB41 of -0.828. Same read-out and setting: as for TTAGCTGCTCGGTAACTGGGAA, the figure is -0.397; as for TTTGTAGAAACAACCAGCCTGG, 0.246.

Sequence TTAATTTCCATCTTTCTGTTAA registered a sensor-assay potency score (higher = more potent) with EPC2 of -0.679. TGTTTGACAAGATTCCTCCTGC yielded a sensor-assay potency score (higher = more potent) with EPB41 of 0.721. The same measure, in the same setting: for TAGAATAATCTTGAAAGTCTGA the value was 0.113; for TAAAACTTTACATTAAATGTAA, -0.313; for ATCTTCTCTGAGTTCTTCCTGA, -0.459. Still for that read-out and setting: as for TAGCTTGCCTGGTCTGAGCTTG, the figure is -0.0306. On the same count and under the same terms, for ATAATTTCTTAGCTGCTCGGTA the value was -0.474.

As to TTGTCCAGTAGAGCATGACGTT, the sensor-assay potency score (higher = more potent) with EPHX1 is -1.4. For the sequence TCAGCTGTCACCACAGCTGGCA, in the test with ETFB, the sensor-assay potency score (higher = more potent) is -0.558.

The sequence TCCACTTTCAACTTGTCCCCCT registered a sensor-assay potency score (higher = more potent) with ETFB of -0.169.

On to TTGATGATCACCAGGTCCGGGG, for which the sensor-assay potency score (higher = more potent) in the test with FAM113A was -0.983. Take TTGAGCAGCGACCATATCTGGA: the sensor-assay potency score (higher = more potent) with FAM113A is -0.708. In the test with FAM111A, TCTTTTCTCAACCTCAACCTGA gave a sensor-assay potency score (higher = more potent) of -0.463. In the test with FAM113A, TCTCTCTGAGTGTCTGAGCCGC returned a sensor-assay potency score (higher = more potent) of -0.879. Sequence TTGTTGTGTAGCAGCTGCTGGA showed a sensor-assay potency score (higher = more potent) with FAM113A of -0.714.

TTTGAGATCATTTCTAATCAAG returned a sensor-assay potency score (higher = more potent) in the test with FAM111A of -0.737.

Turning to TTCATATCTTGGTTTCTCCTGT, the sensor-assay potency score (higher = more potent) in the test with FAM111A was found to be 0.306. On to TTCTTTTGATTGTTGTCTCTTT, for which the sensor-assay potency score (higher = more potent) with FABP9 was -0.11. For the sequence TTCTAATTCATCAACTGGCTGG, the sensor-assay potency score (higher = more potent) with FAM111A was 0.174.

As for TAGTGTCCTGGAAAGAACTTTC, in the test with FABP9, the sensor-assay potency score (higher = more potent) was -1.06. In the case of TATGTGGTTATCTTCCTTCTGC, in the test with FAM111A, the sensor-assay potency score (higher = more potent) was -0.217.

Take TTGTTCTCTCAACACACAGGTG: in the test with FAM111A, the sensor-assay potency score (higher = more potent) is -0.868. Still for that read-out and setting: as for TTGAGAGCCATATATAAGCTAC, the figure is -0.708.

TTGTCATTTTCTGTGAATCTAC gave a sensor-assay potency score (higher = more potent) with FAM103A1 of -0.838. Same read-out and setting: as for TGTCTGTTGTCTTGCAACCGAT, the figure is -1.2; as for ATCTACTAGCAAACATCTCTTC, -0.234; as for TTGTCTTGCAACCGATTGCCTC, -1.09. Sequence TAGCTCTCCATTGAGCAGCGAC registered a sensor-assay potency score (higher = more potent) with FAM113A of -1.09. With TATGGTGCTCTTTACTTTCCGG, in the test with FABP9, the sensor-assay potency score (higher = more potent) was -0.345.
